FBPA coupling cs = qHTS Assay for Inhibitors of Fructose-1,6-bisphosphate Aldolase from Giardia Lamblia: Coupling assay counterscreen; coupling enzyme system counterscreen, AmpLite Red fluorescence; activity change, negative = inhibition, % at 58.2 µM, hits read low; 290,000 tested, 0.67% active; in the data active = activity change below about -30%
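First, compound is pin-transferred into glyceraldehyde-3-phosphate coupling-enzyme reagent at 57.5 uM final and held 10 min at RT. Next, substrate, coupling system and AmpLite Red are added. After 20 min RT, fluorescence (525/598 nm) is read.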
Tau fibril ThT = qHTS for Inhibitors of Tau Fibril Formation, Thioflavin T Binding. Microtubule-associated protein tau (Homo sapiens), P10636. recombinant tau K18 P301L, heparin-induced fibrillization, ThT fluorescence. Potency, µM (titrated, usually from 57.4 µM), without a hit: at the highest dose activity, negative = inhibition, usual class: inhibitors. 270,000 tested, 2.1% active. AID 1460, 2008; also: potency is read from the fitted curve at half-maximal effect; nearly all actives have a fitted effect of over 55% in size
Target sequence (P10636 561-689 P618L limits assumed): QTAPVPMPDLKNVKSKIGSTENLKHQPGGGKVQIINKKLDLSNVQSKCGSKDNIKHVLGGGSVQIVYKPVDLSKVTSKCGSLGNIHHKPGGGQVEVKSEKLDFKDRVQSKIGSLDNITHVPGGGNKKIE
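Tau K18 P301L fragment (15 uM unlabeled plus 0.24 uM Alexa 594-labeled) in 100 mM sodium acetate pH 7 with compound, fibrillization induced by 20 uM heparin for 6 hr at 37 C. Thioflavin T (30 uM) added, fluorescence read after 1 hr (ex 450, em 510 nm).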
Tau fibril FP = qHTS for Inhibitors of Tau Fibril Formation, Fluorescence Polarization; Potency, µM (titrated, usually from 57.7 µM), inactives show top-dose activity, negative = inhibition, most hits filed as inhibitors; Microtubule-associated protein tau (Homo sapiens), P10636; 280,000 tested, 0.39% active; K18 P301L tau heparin fibrillization, Alexa594 FP, 6 h; also: potency is read from the fitted curve at half-maximal effect; nearly all actives have a fitted effect of over 55% in size
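Recombinant K18 P301L […], labeled with Alexa 594 at 0.24 uM over 15 uM unlabeled; heparin inducer 20 uM final; 37 C, 6 hr; FP endpoint.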
Tau fluor counter = Counterscreen qHTS for Inhibitors of Tau Fibril Formation, Fluorescence Polarization. tau K18 P301L (four-repeat tau fragment) Alexa594 fluorescence, heparin fibrillization. Potency, µM (doses to about 57.7 µM), for inactives: top-dose activity change, negative = decrease. 280,000 tested, 0.93% active. AID 1463, 2008; also: potency is read from the fitted curve at half-maximal effect; nearly all actives have a fitted effect of over 55% in size
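Human K18 P301L tau (15 uM unlabeled plus 0.24 uM Alexa 594-labeled, final) in 100 mM sodium acetate pH 7 was mixed with compound and 20 uM heparin and incubated 6 hr at 37 C.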
G9a inh = qHTS Assay for Inhibitors of Histone Lysine Methyltransferase G9a; 350,000 tested, 8.8% active; Potency, µM (top dose mostly 102 µM), without a hit: at the highest dose activity, negative = inhibition, usual class: inhibitors; G9a H3K9 monomethylation, AlphaScreen, 2 h; Histone-lysine N-methyltransferase EHMT2 (Homo sapiens), Q96KQ7; also: potency is read from the fitted curve at half-maximal effect; nearly all actives have a fitted effect of over 75% in size
Target sequence (Q96KQ7 913-1193 limits assumed): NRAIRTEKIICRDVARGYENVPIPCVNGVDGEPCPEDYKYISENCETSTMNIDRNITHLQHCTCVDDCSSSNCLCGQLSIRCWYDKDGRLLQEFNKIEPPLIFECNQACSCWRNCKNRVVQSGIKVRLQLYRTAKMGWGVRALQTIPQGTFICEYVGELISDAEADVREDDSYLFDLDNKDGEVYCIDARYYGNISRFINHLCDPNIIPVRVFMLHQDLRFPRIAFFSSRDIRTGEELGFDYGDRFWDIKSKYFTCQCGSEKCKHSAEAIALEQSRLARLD
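Chemiluminescent proximity detection of H3K9 monomethylation, read after 10 min bead incubation in the dark. Reaction: 20 nM G9a, 500 nM biotin-H3K9 peptide, 20 uM SAM cofactor, 2 h, room temperature, following 15 min enzyme-compound preincubation.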
Sfp inh = qHTS Assay for Inhibitors of Bacillus subtilis Sfp phosphopantetheinyl transferase (PPTase) | Biochemical Sfp PPTase activity, qHTS | Potency, µM, for the others: largest response in the series, negative = inhibition, most hits filed as inhibitors | 310,000 tested, 3.5% active | AID 1490, 2009;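 also: the enzyme is Sfp with the accession as filed and its product quenches rhodamine fluorescence; potency is read from the fitted curve at half-maximal effect; 0% = enzyme reaction without inhibitor and -100% = no enzyme wells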
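Fluorescence-quenching assay: 15 nM Sfp-PPTase preincubated 15 min at room temperature with compound, then 5 uM rhodamine-CoA and 12.5 uM BHQ-2-labelled YbbR peptide added. Fluorescence (ex 525/em 598 nm) read at start and after 30 min; difference gives rate.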
* marks the source's active call; other numbers are inactive results; ? = inconclusive; . = not tested or not shown; ! = not active in a repeat; [ ] = dose if it differs, or a comment. This is a sample that favours compounds with a hit; in the whole collection about 11% have one here. Unless noted, calls follow the shape of the dose curve; as a rule, active = well fitted curve in the direction sought with a large enough effect; inconclusive = small, poorly fitted or top-dose-only effect, or another doubt; inactive = no such curve, though single readings can be large; an effect the other way counts as inactive or inconclusive. Unless noted, % is scaled to controls: 0 for no effect and ±100 for the full control effect.

SMILES | FBPA coupling cs | Tau fibril ThT | Tau fibril FP | Tau fluor counter | G9a inh | Sfp inh
CC1(C)CC(=O)c2sc(NC(=O)C(C)(C)C)nc2C1 | 0 | 2% | -6% | 5% | . | 4%
CC(=O)OC[C@@H]1O[C@H](CCON=C(C)C)C=C[C@@H]1OC(C)=O | 0 | ? | -4%[11.6 µM] | ? | . | 9%
COc1ccc2[nH]cc(CCNc3nc(-c4ccc(C(=O)N(C)C)cc4)nc4ccccc34)c2c1 | -5 | ? | 3% | 16µM*[quencher] | . | -21%
CCOc1cc(C(=O)N2CCC3(CC2)NCCc2[nH]cnc23)cc(OCC)c1OCC | . | . | . | . | . | 4%
N#Cc1ccc(CN2CCN(C(=O)CNC(=O)Cc3cccc4ccccc34)CC2)cc1 | . | . | . | . | 50µM* | .
CN(C(=O)CSc1n[nH]c(-c2cccs2)n1)C1CCS(=O)(=O)C1 (stereo not drawn) | . | . | . | . | 50µM* | .
Cc1cccc(C(=O)NCC(=O)N2CCCC2)c1 | . | . | . | . | 25% | 24%
O=C(Nc1ccc2nc(SCC(=O)N3CCCc4ccccc43)sc2c1)c1cccc(Cl)c1 | . | 4% | ? | -20% | -15%[59 µM] | .
COc1ccccc1C(=O)NC(=S)Nc1cc(C(=O)O)ccc1C | 7 | -9% | -4% | -2% | 45µM* | -28%
COC(=O)C1=NOC2(C=C(Br)C(OC)=C(Br)C2=O)C1 (stereo not drawn) | 2 | 4µM* | ? | -23%[11.6 µM] | . | 0.79µM*
CCC(C(=O)NC1CCCCC1)n1nc(C)c2sc3ccccc3c2c1=O (stereo not drawn) | . | -3% | -10% | -14% | -7%[59 µM] | .
CN1CC(C(=O)Nc2ccc(F)c(Cl)c2)CC1=O (stereo not drawn) | 1 | . | . | . | . | 5%
O=C1C=CC(=O)N1CCCCCCN1C(=O)C=CC1=O | 6 | ? | 25µM* | -21% | 1.6µM* | 3.5µM*
Cc1ccccc1NC(=O)CSc1cn(CC(=O)N(C(C)C)C(C)C)c2ccccc12 | . | -4% | -4% | -8% | 7%[59 µM] | .
Cc1oc2ncn(CC(C)C)c(=O)c2c1C(=O)NCCCN(Cc1ccccc1)C(C)C | . | 1% | 2% | -3% | -18%[59 µM] | .
Cc1ccc(-c2noc(CCC(=O)N(C)c3ccccc3C)n2)cc1 | 1 | -10% | 7% | -2% | 12% | 50µM*
COc1ccc(CNc2ncncc2-c2ccc(N(C)C)cc2)c(OC)c1 | -5 | . | . | . | -1%[0.501 µM] | 79µM*
COc1cc(/C=C2\SC(=N)N(c3ccc4c(c3)OCO4)C2=O)cc(OC)c1O | 2 | 3.2µM* | -9% | ? | ? | -7%
CN1CCN(C(CNC(=O)C(=O)Nc2ccc(F)cc2F)c2ccc3c(c2)OCO3)CC1 (stereo not drawn) | . | 4% | -8% | -1% | -4%[59 µM] | .
COc1ccc(OC)c(-c2noc(CSc3nnc(Cc4ccccc4)n3-c3cccc(C)c3)n2)c1 | . | -17% | 13% | -13% | -47%[59 µM] | .
Cc1ccc(Cl)cc1N1CCN(CC(=O)NC2CCCc3ccccc32)CC1 (stereo not drawn) | -1 | 7% | 4% | -1% | 6%[59 µM] | ?
Cc1cc(C(=O)NC(C)CCC(C)C)c2ccccc2n1 (stereo not drawn) | 4 | 9% | -7% | 2% | 45µM* | 7%
COc1cc(C(=S)N2CCCC2)cc(Cl)c1OCC(=O)Nc1ccc(C)cc1C | 0 | 2% | -6% | -7% | 7.9µM* | ?
Cc1snc(SCC(=O)c2ccc([N+](=O)[O-])cc2)c1C#N | -2 | 14µM* | ? | -26% | 1.8µM* | 20µM*
CCCOC(=O)c1ccc(Cn2nnc3sc4c(c3c2=O)CCC(C)C4)cc1 (stereo not drawn) | . | -3% | 0% | -9% | ? | .
SMILES | FBPA coupling cs | Tau fibril ThT | Tau fibril FP | Tau fluor counter | G9a inh | Sfp inh
CC1CCC(NC(=O)C2CCN(C(=O)Nc3ccccc3)CC2)CC1 (stereo not drawn) | . | . | . | . | 17%[2.33 µM] | .
CCOC(=O)c1ccc(N2CSC3=C(C#N)C(c4cccs4)CC(=O)N3C2)cc1 (stereo not drawn) | -6 | ? | ? | -15% | 5.6µM* | 11µM*
O=C(Nc1ccccc1N1CCCC1)c1ccc(N2CCCC2=O)cc1 | . | . | . | . | 35µM* | .
CN(C)c1ccc(/C=N\NC(=O)c2csnn2)cc1 | 2 | ? | ? | -19% | 3%[0.0925 µM] | 40µM*
CN(CC(=O)Nc1ccc(Cl)cc1)S(=O)(=O)c1cccc2cccnc12 | 0 | -11% | 0% | -18% | 45µM* | 12%
COc1cc(OC)c(NC(=O)N2CC=C(c3c[nH]c4ccccc34)CC2)cc1Cl | . | ? | ? | 7.9µM*[quencher] | ? | .
CC(C)(C)c1ccc(CNc2ccc([N+](=O)[O-])cn2)cc1 | 1 | ? | -10% | ? | 4%[59 µM] | 10%
O=C1CC(=C2c3ccccc3-c3ccccc32)C(=O)N1CCCCN1CCN(c2ccccc2)CC1 | -2 | ? | -4% | -22% | 7.9µM* | -1%
O=C1/C(=C/N(C(=O)c2ccco2)c2ccc(Cl)cc2)Sc2ccccc21 | 0 | ? | 15% | -7% | -3%[59 µM] | 8%
O=C(N/N=C/c1oc(O)c2ccccc12)c1ccccc1 | 2 | -4% | 2% | 1% | 11µM* | 13%
COc1ccccc1C(=O)Nc1ccccc1OCc1cc(=O)n2ccccc2n1 | . | -7% | -14% | -18% | 3%[59 µM] | .
Cc1ccc(-n2nc(-c3ccco3)cc2C(=O)O)cc1 | 9 | -11% | -6% | -7% | ? | 22µM*
CCc1ccc(NC(=O)Cc2ccc(OC)cc2)cc1 | -1 | -9% | -5% | -12% | 15%[59 µM] | 8%
OC(CNCc1ccco1)COc1ccccc1 (stereo not drawn) | 0 | 0% | 0% | -2% | -12%[59 µM] | 19%
CCOC(=O)C1CCCN(Cc2cc(Br)ccc2OC)C1 (stereo not drawn) | -2 | -4% | 4% | 3% | 3.2µM* | ?
COC(=O)c1cc(C(=O)c2c(C)cc3ccccn23)cc([N+](=O)[O-])c1 | 1 | . | . | . | 32µM* | -1%
C=CCOc1ccc(CN(C)CC(O)COc2ccc(CCC(C)=O)cc2)cc1 (stereo not drawn) | 0 | . | . | . | 10µM* | -26%
Cc1c(CC(=O)O)c(=O)oc2c(C)c3occ(-c4ccc(F)cc4)c3cc12 | 1 | . | . | . | 5% | 35µM*
CCCCC(=O)Nc1sc2c(c1-c1nc3ccccc3s1)CCN(C(C)=O)C2 | -2 | ? | 11% | 1% | -21%[59 µM] | ?

High-throughput results from PubChem.
